Results on 27 molecules are retold here after PubChem BioAssay (Tox21).

Records with an inconclusive call do not appear. Calls of active or inactive are those of the source. Unless noted, calls follow the shape of the dose curve; as a rule, active = well fitted curve in the direction sought with a large enough effect in the repeat runs; inconclusive = weak or mixed curves; inactive = no such curve, though single readings can be large; an effect the other way counts as inactive or inconclusive.

A short description of assay [1]: qHTS assay to identify small molecule agonists of the peroxisome proliferator-activated receptor delta (PPARd) signaling pathway - cell viability counter screen (AID 743211). Also: nearly all actives have a fitted effect of over 55% in size. Also: potency is read from the fitted curve at half-maximal effect. The gist of the method: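 HEK293H PPARd-bla, 3000 cells/well; 5 h preincubation 37C/5% CO2; cpd in DMSO, 17 h 37C; B/G FRET substrate 2 h RT; CellTiter-Glo 30 min RT, luminescence.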
(In general: In qHTS, concentration-response curves come from the screen itself.)

In assay [2] the target is Peroxisome proliferator-activated receptor delta (Homo sapiens) (UniProt Q03181). In words: qHTS assay to identify small molecule agonists of the peroxisome proliferator-activated receptor delta (PPARd) signaling pathway (AID 743212; calls by dose curve). The gist of the method: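 Read-out: beta-lactamase FRET fluorescence after 2 h room-temperature incubation with LiveBLAzer B/G substrate. Cells were HEK293H carrying a UAS-bla reporter for PPARd, treated at 37 C with DMSO-dissolved compounds.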
Peroxisome proliferator-activated receptor delta (Homo sapiens), sequence (Q03181 whole entry, looked up): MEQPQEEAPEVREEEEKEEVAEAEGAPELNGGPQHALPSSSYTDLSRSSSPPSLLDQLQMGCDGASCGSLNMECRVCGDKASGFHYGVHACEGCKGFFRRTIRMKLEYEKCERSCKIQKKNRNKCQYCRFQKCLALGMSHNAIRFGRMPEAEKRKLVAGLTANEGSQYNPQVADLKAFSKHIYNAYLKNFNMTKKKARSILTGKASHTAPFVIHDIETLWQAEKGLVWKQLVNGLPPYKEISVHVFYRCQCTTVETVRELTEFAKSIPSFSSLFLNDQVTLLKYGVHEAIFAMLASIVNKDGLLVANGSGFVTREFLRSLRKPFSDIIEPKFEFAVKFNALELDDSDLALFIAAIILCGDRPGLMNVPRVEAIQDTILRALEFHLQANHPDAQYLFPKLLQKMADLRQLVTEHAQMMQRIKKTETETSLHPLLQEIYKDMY

The nature of assay [3]: qHTS assay to identify small molecule antagonists of the farnesoid-X-receptor (FXR) signaling pathway - cell viability counter screen (AID 743221; active = well fitted cell-killing curve with a large enough effect in the repeat runs, not every such curve was filed as active; also: nearly all actives have a fitted effect of over 50% in size; also: potency is read from the fitted curve at half-maximal effect). The essentials:
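Luminescence from CellTiter-Glo measures cytotoxicity in GeneBLAzer FXR-UAS-bla HEK 293T cells. Cells were exposed to compounds with 50 uM chenodeoxycholic acid (final) for 16 h at 37 C, in wells also used for the reporter readout.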

The target of assay [4] is Vitamin D3 receptor (Homo sapiens) (UniProt P11473). In words: qHTS assay to identify small molecule antagonists of the vitamin D receptor (VDR) signaling pathway (AID 743223; active = well fitted inhibition curve with a large enough effect in the signal ratio in the repeat runs, not every such curve was filed as active; the % refers to the signal ratio). The essentials: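 Antagonist mode uses 1alpha,25-dihydroxyvitamin D3 at 3 nM final as stimulus. VDR-bla cells receive compounds in DMSO, incubate 16 h at 37C, then a beta-lactamase FRET substrate for 2 h at room temperature before fluorescence measurement.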
Vitamin D3 receptor (Homo sapiens), sequence (P11473 whole entry, looked up): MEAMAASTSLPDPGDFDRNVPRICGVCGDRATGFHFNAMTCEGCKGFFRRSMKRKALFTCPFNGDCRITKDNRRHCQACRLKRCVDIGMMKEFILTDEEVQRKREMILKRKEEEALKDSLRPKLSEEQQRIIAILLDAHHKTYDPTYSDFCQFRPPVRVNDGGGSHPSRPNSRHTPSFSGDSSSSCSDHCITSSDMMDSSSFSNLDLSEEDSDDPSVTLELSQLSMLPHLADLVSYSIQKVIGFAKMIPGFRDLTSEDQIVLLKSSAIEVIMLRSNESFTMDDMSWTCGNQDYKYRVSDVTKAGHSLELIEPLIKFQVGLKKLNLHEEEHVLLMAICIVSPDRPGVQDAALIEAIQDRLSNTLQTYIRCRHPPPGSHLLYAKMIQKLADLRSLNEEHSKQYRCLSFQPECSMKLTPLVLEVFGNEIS

The nature of assay [5]: qHTS assay to identify small molecule antagonists of the peroxisome proliferator-activated receptor delta (PPARd) signaling pathway - cell viability counter screen (AID 743213). Also: nearly all actives have a fitted effect of over 50% in size. Also: potency is read from the fitted curve at half-maximal effect. The gist of the method: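 CellTiter-Glo was added to PPARd-bla HEK293H wells following 17 h compound treatment in the presence of 300 nM L165041. Luminescence was recorded after 30 min at room temperature.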

Assay [6] is described as follows: qHTS assay to identify small molecule agonists of the farnesoid-X-receptor (FXR) signaling pathway - cell viability counter screen (AID 743218). Also: nearly all actives have a fitted effect of over 45% in size. Also: potency is read from the fitted curve at half-maximal effect. The gist of the method:
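Viability counter screen in the same wells: CellTiter-Glo luminescence, 30 min room-temperature incubation, measured after the beta-lactamase read. Cells were GeneBLAzer FXR-UAS-bla HEK 293T, compound-treated 16 h at 37C.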

In assay [7] the target is Bile acid receptor (Homo sapiens) (UniProt Q96RI1). In words: qHTS assay to identify small molecule agonists of the farnesoid-X-receptor (FXR) signaling pathway (AID 743220; active = well fitted activation curve with a large enough effect in the signal ratio in the repeat runs, not every such curve was filed as active; the % refers to the signal ratio). The gist of the method: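 FXR-UAS-bla HEK 293T cells carrying a UAS-driven beta-lactamase reporter were plated for 5 h at 37C/5% CO2, then exposed to DMSO-dissolved Tox21 10K compounds for 16 h at 37C. A LiveBLAzer B/G FRET substrate was loaded for 2 h at room temperature before fluorescence reading.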
Bile acid receptor (Homo sapiens), sequence (Q96RI1 whole entry, looked up): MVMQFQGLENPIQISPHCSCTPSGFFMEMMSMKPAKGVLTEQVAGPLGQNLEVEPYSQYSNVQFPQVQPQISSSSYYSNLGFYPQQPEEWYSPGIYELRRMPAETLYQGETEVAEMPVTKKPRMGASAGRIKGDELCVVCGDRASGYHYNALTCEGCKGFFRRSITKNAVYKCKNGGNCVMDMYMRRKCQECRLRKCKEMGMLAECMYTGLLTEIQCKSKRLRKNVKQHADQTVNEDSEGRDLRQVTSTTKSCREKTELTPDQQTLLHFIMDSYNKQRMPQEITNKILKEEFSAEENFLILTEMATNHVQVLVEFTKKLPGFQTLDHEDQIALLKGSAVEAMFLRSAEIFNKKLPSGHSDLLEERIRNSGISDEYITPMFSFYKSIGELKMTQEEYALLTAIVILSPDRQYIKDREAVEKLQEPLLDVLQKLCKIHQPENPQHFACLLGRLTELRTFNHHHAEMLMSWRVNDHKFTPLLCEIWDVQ

Assay [8] concerns the target Vitamin D3 receptor (Homo sapiens) (UniProt P11473). In words: qHTS assay to identify small molecule agonists of the vitamin D receptor (VDR) signaling pathway (AID 743222; calls by dose curve). The gist of the method:
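Agonist mode, beta-lactamase reporter: fluorescence from LiveBLAzer B/G FRET substrate (2 h, room temperature) read after 16 h compound treatment at 37 C of VDR-bla cells, which were pre-incubated 4 h after seeding.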

Assay [9] concerns the target Bile acid receptor (Homo sapiens) (UniProt Q96RI1). In words: qHTS assay to identify small molecule antagonists of the farnesoid-X-receptor (FXR) signaling pathway (AID 743217; active = well fitted inhibition curve with a large enough effect in the signal ratio in the repeat runs, not every such curve was filed as active; the % refers to the signal ratio). The gist of the method:
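Antagonist mode: chenodeoxycholic acid at 50 uM final stimulates a UAS-driven beta-lactamase reporter in HEK 293T FXR-bla cells during 16 h, 37C compound exposure. Read-out is FRET substrate fluorescence after 2 h at room temperature.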

In assay [10] the target is Peroxisome proliferator-activated receptor delta (Homo sapiens) (UniProt Q03181). In words: qHTS assay to identify small molecule antagonists of the peroxisome proliferator-activated receptor delta (PPARd) signaling pathway (AID 743215; active = well fitted inhibition curve with a large enough effect in the signal ratio in the repeat runs, not every such curve was filed as active; the % refers to the signal ratio;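 also: cells stimulated with agonist L165041 at 300 nM final during compound exposure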; also: potency is read from the fitted curve at half-maximal effect). The essentials:
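Agonist L165041 (300 nM final) added with compound to PPARd-bla HEK293H UAS-bla reporter cells; 17 h incubation at 37 C. Read-out: LiveBLAzer FRET substrate, 2 h at room temperature, fluorescence intensity.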

With `CCC(=O)Oc1ccc(/C(CC)=C(\CC)c2ccc(OC(=O)CC)cc2)cc1`, in [1], the Potency was 54.9 µM (active). Also, the Potency result in [2] and in assay [3] was “inactive” in each case. Further, the molecule was called inactive in [4].
`Nc1nc(Cl)nc2c1ncn2[C@@H]1O[C@H](CO)[C@@H](O)[C@@H]1F`: the Potency entry in assay [1], in assay [2], in [5], in assay [6], in [7] and in assay [3] was “inactive” in each case. Further, the outcome in [8] was inactive.
Take `CCOCCn1c(C2CCN(CCc3ccc(C(C)(C)C(=O)O)cc3)CC2)nc2ccccc21`: the Potency result in [1], in assay [2], in [9], in assay [6], in assay [7] and in assay [3] was “inactive” in each case. Besides, the result in assay [8] and in [4] was inactive.
On to `COc1ccc([C@@H]2Sc3ccccc3NC(=O)[C@@H]2O)cc1`, for which the Potency result in assay [1], in assay [2], in assay [10], in assay [6], in [7] and in assay [3] was “inactive” in each case. The molecule was called inactive in [8].
For `c1cc[c]([Bi]([c]2ccccc2)[c]2ccccc2)cc1`, the Potency result in assay [1], in assay [2], in [5], in [6] and in [3] was “inactive” each time. For the same molecule, in assay [8], the call was inactive.
As to `C/C=C/C=C/CCCCCCCO`, the Potency entry in assay [1], in assay [2], in assay [9], in [6], in [7] and in assay [3] was “inactive” throughout.
On to `CN(C)CCOC1=Cc2ccccc2Sc2ccc(Cl)cc21`, for which the Potency in assay [1] and in [5] was 26.6 µM (active) throughout. In addition, the Potency result in assay [2], in assay [9] and in assay [7] was “inactive” in each case. Moreover, the molecule was classed as inactive in [8].
In the case of `CCCOC(=O)c1ccc(C(=O)OCCC)nc1`, the Potency entry in assay [1], in assay [2], in assay [5], in [6], in assay [7] and in assay [3] was “inactive” in each case.
`CN1CCCN=C1/C=C/c1cccs1`: the Potency entry in assay [1], in [2], in assay [5], in assay [6] and in assay [3] was “inactive” each time. For the same molecule, the outcome in [4] was inactive.
In the case of `CC(C)C(=O)O`, the Potency result in [1], in assay [2], in assay [10], in assay [6] and in [3] was “inactive” in each case. Also, the call in assay [8] and in assay [4] was inactive.
As to `CCCCCCCCCCCCCCC[C@H](O)[C@@H](N)CO`, the Potency entry in assay [1], in assay [2], in assay [10] and in assay [3] was “inactive” in each case.
Regarding `O=[N+]([O-])c1cccc(S(=O)(=O)NCCNS(=O)(=O)c2cccc([N+](=O)[O-])c2)c1`, the Potency result in assay [1], in assay [2], in assay [9], in [6], in assay [7] and in [3] was “inactive” throughout. The molecule was classed as inactive in assay [8] and in assay [4].
Take `COCc1c(C(C)C)nc(C(C)C)c(/C=C/[C@@H](O)C[C@@H](O)CC(=O)O)c1-c1ccc(F)cc1`: the Potency result in assay [1], in [2], in assay [10] and in assay [6] was “inactive” in each case. In addition, the outcome in assay [8] was inactive.
As for `Fc1c(F)c(F)c(Br)c(F)c1F`, the Potency entry in [1], in [2], in [5], in assay [6] and in [3] was “inactive” in each case. In addition, the molecule was classed as inactive in [8].
For `CCCCCCCCCCCC[N+](C)(C)CC(=O)[O-]`, the Potency in assay [1] was 15.5 µM (active). For the same molecule, the Potency entry in [2], in assay [10], in assay [9] and in [7] was “inactive” in each case. The molecule was called inactive in assay [8] and in [4].
Consider `CCCCC(=O)O[C@]1(C(=O)CO)[C@@H](C)C[C@H]2[C@@H]3CCC4=CC(=O)C=C[C@]4(C)[C@@]3(F)[C@@H](O)C[C@@]21C`, for which the Potency entry in assay [1], in assay [2], in assay [10], in assay [6] and in assay [3] was “inactive” each time. For the same molecule, the outcome in assay [8] and in assay [4] was inactive.
Take `CN1C(=O)CC(C)(c2ccccc2)C1=O` (stereo not given): the Potency result in [1], in assay [2], in assay [5], in assay [6] and in assay [3] was “inactive” in each case. The molecule was classed as inactive in assay [8] and in assay [4].
Consider `Oc1ccc(Nc2ccccc2)cc1`, for which the Potency result in assay [1], in [2], in [9] and in [3] was “inactive” each time. Also, the result in [8] was inactive.
As to `CCCCN(CCCC)C(=S)SSC(=S)N(CCCC)CCCC`, the Potency entry in [1], in assay [2] and in assay [3] was “inactive” in each case. Further, in [10], the Potency is 21.7 µM (active). Further, the outcome in [4] was inactive.
As for `CCc1c2c(nc3ccc(OC(=O)N4CCC(N5CCCCC5)CC4)cc13)-c1cc3c(c(=O)n1C2)COC(=O)[C@]3(O)CC`, the Potency result in assay [1], in assay [2], in assay [6], in assay [7] and in assay [3] was “inactive” throughout.
Take `O=C1OCCN1/N=C/c1ccc([N+](=O)[O-])o1`: the Potency entry in assay [1], in assay [2], in [10], in assay [6] and in [3] was “inactive” throughout.
Take `CO[C@@]12[C@H](COC(N)=O)C3=C(C(=O)C(C)=C(N)C3=O)N1C[C@@H]1N[C@@H]12`: the Potency result in assay [1], in [2], in [5], in [6], in assay [7] and in assay [3] was “inactive” in each case.
Regarding `O=C(CCCN1CCN(c2ccc(F)cc2)CC1)NC1c2ccccc2CSc2ccccc21` (stereo not given), the Potency was 9.44 µM (active) in assay [1], 8.41 µM (active) in assay [5], 10.6 µM (active) in assay [6] and 26.6 µM (active) in [3]. Also, the Potency entry in assay [2] and in [7] was “inactive” in each case.
Regarding `CC1=CC(O)CC(C)(C)C1` (stereo not given), the Potency entry in assay [1], in assay [2], in assay [5] and in [3] was “inactive” in each case. Also, the molecule was called inactive in [8] and in [4].
Regarding `NC(=O)Nc1ccc(Cl)cc1`, the Potency result in assay [1], in assay [2], in [5], in assay [6] and in assay [3] was “inactive” in each case. Also, the result in assay [8] and in assay [4] was inactive.
As to `CC(N)CN` (stereo not given), the Potency result in assay [1], in assay [2], in assay [5], in assay [9], in [6] and in [7] was “inactive” in each case. Moreover, the Potency result in assay [3] is “inactive”. Also, in assay [4], the result was inactive.
In the case of `CC(=N\O)/C(C)=N/O`, the Potency result in assay [1], in [2] and in [5] was “inactive” throughout. The outcome in assay [8] and in assay [4] was inactive.
